The nature of test [1]: cAMP Responsive Elements (CRE) small molecule antagonists, cell-based qHTS assay: qHTS cell viability counter screen (AID 2060913). Also: nearly all actives have a fitted effect of over 40% in size. The method in brief: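 Steps: cells plated and held 18 hrs at 37 C/5% CO2; compounds and NKH477 (0.25 uM final) added; 3 hrs incubation; reporter substrate read; CellTiter-Glo added to measure cytotoxicity by luminescence.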
Background: Quantitative high-throughput screening tests each substance at several concentrations.

The nature of test [2]: cAMP Responsive Elements (CRE) small molecule agonists, cell-based qHTS assay: qHTS cell viability counter screen (AID 2060914). Also: nearly all actives have a fitted effect of over 50% in size. The method in brief: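 HEK 293T CRE-bla; DMEM + 10% dialyzed FBS, 25 mM HEPES; 18 h pre-incubation; compound 3 h, 37 °C/5% CO2; CellTiter-Glo added after reporter read; luminescence after 30 min RT.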

Inconclusive results are not listed. Values without a mark were called inactive. Active and inactive are the calls of the source. Calls follow the shape of the dose curve; as a rule, active = well fitted cell-killing curve with a large enough effect in the repeat runs; inconclusive = weak or mixed curves, or effect the other way; inactive = flat fitted curve, though single readings scatter.
% is scaled to controls: 0 for no effect and ±100 for the full control effect.

Take `O=[N+]([O-])c1cncn1CCN1CCOCC1`: the Potency result in test [1] and in test [2] was “inactive” in each case.

`O=C1c2c(O)cccc2Cc2cccc(O)c21`: the Potency result in test [1] and in test [2] was “inactive” in each case.

In the case of `CCN1CCc2nc(N)oc2CC1`, the Potency result in test [1] and in test [2] was “inactive” throughout.

On to `CC(=O)Nc1ccccc1O`, for which the Potency entry in test [1] and in test [2] was “inactive” in each case.

`CCCCNS(=O)(=O)c1ccc(C)cc1`: the Potency result in test [1] and in test [2] was “inactive” each time.

Turning to `CC(=O)OCc1ccccc1`, the Potency result in test [1] and in test [2] was “inactive” throughout.

With `CCCCOCCOC(=O)COc1cc(Cl)c(Cl)cc1Cl`, the Potency entry in test [1] and in test [2] was “inactive” throughout.

With `Nc1c2ccccc2nc2ccccc12`, the Potency entry in test [1] and in test [2] was “inactive” each time.

For `CCO[C@@H]1O[C@H](C(COCc2ccccc2)OCc2ccccc2)[C@H](OCc2ccccc2)[C@H]1O` (stereo not given in full), the Potency entry in test [1] and in test [2] was “inactive” in each case.

For `CC(=O)C(C)O` (stereo not given), the Potency result in test [1] and in test [2] was “inactive” each time.

Consider `CCN1CCC[C@H]1CNC(=O)c1c(OC)ccc(Br)c1OC`, for which the Potency entry in test [1] and in test [2] was “inactive” throughout.

Regarding `C1CN(SSN2CCOCC2)CCO1`, the Potency entry in test [1] and in test [2] was “inactive” each time.

`CCCC(=O)Nc1ccc(OCC(O)CNC(C)C)c(C(C)=O)c1` (stereo not given): the Potency entry in test [1] and in test [2] was “inactive” throughout.

As for `CCCCCCCCCCCC[N+](C)(C)CC(=O)[O-]`, the Potency entry in test [1] and in test [2] was “inactive” in each case.

Turning to `CC1=CC(=O)/C(=C(/C)O)C(=O)O1`, the Potency entry in test [1] and in test [2] was “inactive” throughout.

As to `O=S(=O)(O)c1ccc(N=Nc2c(O)ccc3cc(S(=O)(=O)O)ccc23)cc1`, the Potency result in test [1] and in test [2] was “inactive” throughout.

With `COc1cccc(O)c1`, the Potency result in test [1] and in test [2] was “inactive” each time.

On to `CCCCCCCC(OC)OC`, for which the Potency result in test [1] and in test [2] was “inactive” each time.

Take `N#C/C(=C1\SCC(c2ccccc2Cl)S1)n1ccnc1` (stereo not given): the Potency result in test [1] and in test [2] was “inactive” throughout.

In the case of `C=C(C)[C@@H]1CCC2=CCC[C@@H](C)[C@]2(C)C1`, the Potency entry in test [1] and in test [2] was “inactive” throughout.

Consider `O=C(O)Cc1cn(-c2ccccc2)nc1-c1ccc(Cl)cc1`, for which the Potency result in test [1] and in test [2] was “inactive” throughout.

Consider `O=C(O)/C=C/c1ccc(O)c(O)c1`, for which the Potency result in test [1] and in test [2] was “inactive” each time.

Turning to `CCc1cccc(O)c1`, the Potency result in test [1] and in test [2] was “inactive” throughout.

For `CCCCCCCN`, the Potency result in test [1] and in test [2] was “inactive” throughout.

On to `Cc1cccc(Nc2ccccc2C(=O)O)c1C`, for which the Potency result in test [1] and in test [2] was “inactive” in each case.

Consider `Nc1ccc(F)c([N+](=O)[O-])c1`, for which the Potency entry in test [1] and in test [2] was “inactive” throughout.

For the compound `O=C(O)CCC(=O)OC[C@@H](NC(=O)C(Cl)Cl)[C@H](O)c1ccc([N+](=O)[O-])cc1`, the Potency entry in test [1] and in test [2] was “inactive” each time.

On to `CC(CC=O)c1ccccc1` (stereo not given), for which the Potency entry in test [1] and in test [2] was “inactive” each time.

As for `CCCc1cc(C(N)=S)ccn1`, the Potency entry in test [1] and in test [2] was “inactive” each time.

Turning to `O=C(/C=C/C=C/c1ccc2c(c1)OCO2)N1CCCCC1`, the Potency result in test [1] and in test [2] was “inactive” throughout.

On to `CC(C)(C)[C@@H](O)[C@@H](Cc1ccc(Cl)cc1)n1cncn1`, for which the Potency result in test [1] and in test [2] was “inactive” in each case.

As for `Nc1ccc(N=Nc2ccc(N)cc2)cc1`, the Potency entry in test [1] and in test [2] was “inactive” in each case.

For `CN1[C@@H]2CC[C@H]1CC(OC(=O)C(CO)c1ccccc1)C2` (stereo not given in full), the Potency entry in test [1] and in test [2] was “inactive” each time.

As for `CC(=O)[O][Al]`, the Potency result in test [1] and in test [2] was “inactive” in each case.

Consider `CCOc1ccc2ccccc2c1C(=O)N[C@@H]1C(=O)N2[C@@H]1SC(C)(C)[C@@H]2C(=O)O`, for which the Potency result in test [1] and in test [2] was “inactive” throughout.

For `CCN(CC)CC(=O)OCC(=O)[C@@]1(O)CC[C@H]2[C@@H]3CCC4=CC(=O)CC[C@]4(C)[C@H]3[C@@H](O)C[C@@]21C`, the Potency entry in test [1] and in test [2] was “inactive” in each case.

As to `C=C1C(=C/C=C2\CCC[C@]3(C)[C@@H]([C@H](C)/C=C/[C@@H](O)C4CC4)CC[C@@H]23)C[C@@H](O)C[C@@H]1O`, the Potency entry in test [1] and in test [2] was “inactive” throughout.

`O=C(O)CCCCCCCCCC(=O)O`: the Potency result in test [1] and in test [2] was “inactive” in each case.

For the compound `NCCCN1CCN(CCCN)CC1`, the Potency entry in test [1] and in test [2] was “inactive” in each case.

For the compound `Nc1ccc(N)c(Cl)c1`, the Potency result in test [1] and in test [2] was “inactive” in each case.

With `CC(C)COC(=O)c1ccccc1O`, the Potency entry in test [1] and in test [2] was “inactive” in each case.

For the compound `CN1CCN(c2c(F)cc3c(=O)c(C(=O)O)cn4c3c2OCN4C)CC1`, in test [1], the viability change, negative = cytotoxic is 3.45% [at 18.9 µM]. In addition, the activity change, negative = cytotoxicity in test [2] is 10.7% [at 18.9 µM].

For the compound `C=Cc1ccccc1`, the Potency entry in test [1] and in test [2] was “inactive” in each case.

With `CC[C@@]1(O)C(=O)OCc2c1cc1n(c2=O)Cc2c-1nc1ccccc1c2/C=N/OC(C)(C)C`, the Potency result in test [1] and in test [2] was “inactive” each time.

Regarding `CCCCCCCCCCCC(C)=O`, the Potency entry in test [1] and in test [2] was “inactive” in each case.

Turning to `CC(CO)(CO)C(=O)O`, the Potency result in test [1] and in test [2] was “inactive” in each case.

For `CCc1oc2ccccc2c1C(=O)c1cc(Br)c(O)c(Br)c1`, the Potency result in test [1] and in test [2] was “inactive” each time.

`NC(N)=NCCC[C@H](N)C(=O)O`: the viability change, negative = cytotoxic in test [1] was -0.587% [at 8.39 µM]. In addition, the activity change, negative = cytotoxicity in test [2] was -0.412% [at 8.39 µM].

Regarding `BrC1CCC(Br)C(Br)CCC(Br)C(Br)CCC1Br` (stereo not given), the Potency result in test [1] and in test [2] was “inactive” throughout.

Turning to `COc1cc(NS(=O)(=O)c2ccc(N)cc2)nc(OC)n1`, the Potency result in test [1] and in test [2] was “inactive” throughout.

Turning to `CCN1C(=O)c2ccccc2C1Nc1ccc(OCCN2CCCCC2)cc1` (stereo not given), the Potency result in test [1] and in test [2] was “inactive” in each case.

As to `CC(C)CCO`, the Potency result in test [1] and in test [2] was “inactive” throughout.

Turning to `C[C@@H](CN(C)C)CN1c2ccccc2Sc2ccccc21`, the Potency result in test [1] and in test [2] was “inactive” each time.

In the case of `CC(CN1CC(=O)NC(=O)C1)N1CC(=O)NC(=O)C1` (stereo not given), the Potency result in test [1] and in test [2] was “inactive” in each case.

As for `CC(C)(C)C1CCCCC1O` (stereo not given), the Potency result in test [1] and in test [2] was “inactive” in each case.

Regarding `COC(=O)c1cc(Cl)ccc1[N+](=O)[O-]`, the Potency entry in test [1] and in test [2] was “inactive” each time.

Turning to `Nc1nc2c(ncn2COCCO)c(=O)[nH]1`, the Potency entry in test [1] and in test [2] was “inactive” throughout.

Consider `CCC(O)OCCCOC` (stereo not given), for which the Potency entry in test [1] and in test [2] was “inactive” throughout.

`O=S(=O)(O)NC1CCCCC1`: the Potency entry in test [1] and in test [2] was “inactive” each time.

For the compound `Nc1c(CC(=O)O)cccc1C(=O)c1ccc(Br)cc1`, the Potency entry in test [1] and in test [2] was “inactive” in each case.
